According to PubChem BioAssay AID1159580 (chemical genetic matrix, 2015):
In all, about 5,500 compounds went through this assay and about 2,000 (36%) were called active. About 18% were inconclusive and are not listed. No stated cut-off is given here; in the data, active means normalized growth mostly below about 0.91 (no sharp cut-off); inconclusive means no clear call, values can overlap the other calls; inactive means mostly above about 0.92. The list shows a part of the results.

Assay: chemical genetic growth profiling, strain panel (AID 1159580);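 further: tested at 20 µM; growth read once vehicle control cultures reached saturation at 30 °C; 1 = growth at the plate median or of vehicle wells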
Details: growth OD
[1] = S. cerevisiae deletion strains, locus YAL013W, strain DEP1, stronger effect = lower value
[2] = S. cerevisiae deletion strains, locus YBR229C, strain ROT2, stronger effect = lower value
[3] = S. cerevisiae deletion strains, locus YCL061C, strain MRC1, stronger effect = lower value
[4] = S. cerevisiae deletion strains, locus YDL101C, strain DUN1, stronger effect = lower value
[5] = S. cerevisiae deletion strains, locus YDR150W, strain NUM1, stronger effect = lower value
[6] = S. cerevisiae deletion strains, locus YEL061C, strain CIN8, stronger effect = lower value
[7] = S. cerevisiae deletion strains, locus YGR078C, strain PAC10, stronger effect = lower value
[8] = S. cerevisiae deletion strains, locus YHR030C, strain SLT2, stronger effect = lower value
[9] = S. cerevisiae deletion strains, locus YHR087W, strain rtc3, stronger effect = lower value
[10] = S. cerevisiae deletion strains, locus YJL187C, strain SWE1, stronger effect = lower value
[11] = S. cerevisiae deletion strains, locus YJR043C, strain POL32, stronger effect = lower value
[12] = S. cerevisiae deletion strains, locus YJR075W, strain HOC1, stronger effect = lower value
[13] = S. cerevisiae deletion strains, locus YLR039C, strain RIC1, stronger effect = lower value
[14] = S. cerevisiae deletion strains, locus YLR058C, strain SHM2 (second series), stronger effect = lower value
[15] = S. cerevisiae deletion strains, locus YLR085C, strain ARP6, stronger effect = lower value
[16] = S. cerevisiae deletion strains, locus YLR262C, strain YPT6, stronger effect = lower value
[17] = S. cerevisiae deletion strains, locus YML094W, strain GIM5, stronger effect = lower value
[18] = S. cerevisiae deletion strains, locus YMR219W, strain ESC1, stronger effect = lower value
[19] = S. cerevisiae deletion strains, locus YNL153C, strain GIM3, stronger effect = lower value
[20] = S. cerevisiae deletion strains, locus YNL298W, strain CLA4 (second series), stronger effect = lower value
[21] = S. cerevisiae deletion strains, locus YNL322C, strain KRE1, stronger effect = lower value
[22] = S. cerevisiae deletion strains, locus YNR030W, strain Alg12, stronger effect = lower value
[23] = S. cerevisiae deletion strains, locus YOL006C, strain TOP1, stronger effect = lower value
[24] = S. cerevisiae deletion strains, locus YPL055C, strain LGE1, stronger effect = lower value
[25] = S. cerevisiae deletion strains, locus YPL241C, strain CIN2, stronger effect = lower value
[26] = S. cerevisiae deletion strains, locus YPR135W, strain CTF4, stronger effect = lower value
[27] = S. cerevisiae strains, strain wild type, stronger effect = lower value

Measured: normalized growth

Cc1ccc(COc2ccc(C)nc2[N+](=O)[O-])cc1
active: S. cerevisiae deletion strains, locus YDL134C, strain PPH21, stronger effect = lower value 0.902 | [7] 0.918 | [8] 0.252 | [10] 0.932 | [11] 0.872 | [12] 0.857 | [13] 0.57 | [15] 0.295 | [16] 0.593 | [17] 0.855 | [18] 0.939 | [20] 0.75 | [22] 0.758 | [23] 0.593 | [25] 0.71 | [26] 0.382 | [27] 0.859
inactive: [1] 0.977 | [2] 0.932 | [3] 0.946 | [4] 0.905 | [5] 0.854 | [6] 0.922 | S. cerevisiae deletion strains, locus YGR229C, strain SMI1, stronger effect = lower value 0.958 | [9] 0.959 | [14] 0.954 | [19] 0.951 | [21] 0.972 | [24] 0.809

CN1CNc2c(c(=O)n(C)c(=O)n2C)C1
inactive: [1] 0.994 | [2] 0.999 | [3] 0.998 | [4] 0.974 | [5] 0.998 | [6] 0.996 | [7] 0.988 | [8] 1.04 | [9] 0.988 | [10] 1.01 | [11] 0.998 | [12] 1.02 | S. cerevisiae deletion strains, locus YKL190W, strain CNB1, stronger effect = lower value 1.01 | [13] 1.03 | [14] 1 | [15] 0.979 | [16] 1.01 | [17] 0.974 | [18] 0.998 | S. cerevisiae deletion strains, locus YMR263W, strain SAP30, stronger effect = lower value 1 | S. cerevisiae deletion strains, locus YNL128W, strain TEP1, stronger effect = lower value 1 | [19] 0.983 | [20] 1.01 | [21] 0.998 | [22] 1 | [23] 1.02 | [24] 0.953 | [25] 1.07 | [26] 1.01 | [27] 1
